PubChem BioAssay (Tox21)
Values joined by “and” are separate entries in the source; they are usually repeats but may differ in a detail not shown here. Equal entries are not always repeated. Inconclusive results are not listed. A structure can be active in one record and inactive in another. Active and inactive are the calls of the source. Unless noted, the call rests on the fitted dose curve; in most records, active means well fitted curve in the direction sought with a large enough effect in the repeat runs; inconclusive means weak or mixed curves; inactive means no such curve, though single readings can be large; an effect the other way counts as inactive or inconclusive.

Tests used:
[1] = biological target: Peroxisome proliferator-activated receptor delta (Homo sapiens) (UniProt Q03181); assay: qHTS assay to identify small molecule agonists of the peroxisome proliferator-activated receptor delta (PPARd) signaling pathway (AID 743212; calls by dose curve)
Sequence of Peroxisome proliferator-activated receptor delta (Homo sapiens) (Q03181 whole entry, looked up): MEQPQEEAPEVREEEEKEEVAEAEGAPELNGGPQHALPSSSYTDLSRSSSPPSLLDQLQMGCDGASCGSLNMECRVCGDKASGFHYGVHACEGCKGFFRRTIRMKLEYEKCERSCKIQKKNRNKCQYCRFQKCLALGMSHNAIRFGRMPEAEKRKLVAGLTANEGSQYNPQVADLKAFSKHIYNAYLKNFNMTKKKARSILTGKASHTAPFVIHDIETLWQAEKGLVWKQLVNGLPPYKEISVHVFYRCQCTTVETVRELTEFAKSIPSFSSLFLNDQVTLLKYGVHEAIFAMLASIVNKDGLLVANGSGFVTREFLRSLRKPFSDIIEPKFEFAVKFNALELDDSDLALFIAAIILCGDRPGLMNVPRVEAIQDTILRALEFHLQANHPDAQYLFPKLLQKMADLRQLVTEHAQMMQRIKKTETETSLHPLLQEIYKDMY
Method in brief: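 Tox21 library screened in GeneBLAzer PPARd UAS-bla HEK293H cells. After compound treatment at 37 C, a FRET-based beta-lactamase substrate was applied for 2 h and fluorescence recorded.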

[2] = qHTS assay to identify small molecule antagonists of the peroxisome proliferator-activated receptor delta (PPARd) signaling pathway - cell viability counter screen (AID 743213); further: nearly all actives have a fitted effect of over 50% in size; further: potency means the concentration at half of the fitted maximal effect
Method in brief: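 PPARd-bla HEK293H cells were treated with compounds plus agonist L165041 (300 nM final) for 17 h at 37 C. Viability was then read in the same wells by CellTiter-Glo luminescence after 30 min at room temperature.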

[3] = biological target: Peroxisome proliferator-activated receptor delta (Homo sapiens) (UniProt Q03181); assay: qHTS assay to identify small molecule antagonists of the peroxisome proliferator-activated receptor delta (PPARd) signaling pathway (AID 743215; active means well fitted inhibition curve with a large enough effect in the signal ratio in the repeat runs, not every such curve was filed as active; the % refers to the signal ratio;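 further: cells stimulated with agonist L165041 at 300 nM final during compound exposure; series mostly up to about 62 µM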)
Method in brief: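 HEK293H GeneBLAzer PPARd UAS-bla reporter cells; cpd + L165041 300 nM final, 17 h 37 C; LiveBLAzer B/G FRET substrate 2 h RT; fluorescence intensity read-out. Antagonist mode.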

[4] = qHTS assay to identify small molecule agonists of the farnesoid-X-receptor (FXR) signaling pathway - cell viability counter screen (AID 743218); further: nearly all actives have a fitted effect of over 45% in size; further: potency means the concentration at half of the fitted maximal effect
Method in brief: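 Luminescence from CellTiter-Glo, read after 30 min at RT, reports viability of GeneBLAzer FXR-UAS-bla HEK 293T cells treated 16 h with compounds in the wells used for the beta-lactamase reporter.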

[5] = biological target: Bile acid receptor (Homo sapiens) (UniProt Q96RI1); assay: qHTS assay to identify small molecule agonists of the farnesoid-X-receptor (FXR) signaling pathway (AID 743220; active means well fitted activation curve with a large enough effect in the signal ratio in the repeat runs, not every such curve was filed as active; the % refers to the signal ratio)
Sequence of Bile acid receptor (Homo sapiens) (Q96RI1 whole entry, looked up): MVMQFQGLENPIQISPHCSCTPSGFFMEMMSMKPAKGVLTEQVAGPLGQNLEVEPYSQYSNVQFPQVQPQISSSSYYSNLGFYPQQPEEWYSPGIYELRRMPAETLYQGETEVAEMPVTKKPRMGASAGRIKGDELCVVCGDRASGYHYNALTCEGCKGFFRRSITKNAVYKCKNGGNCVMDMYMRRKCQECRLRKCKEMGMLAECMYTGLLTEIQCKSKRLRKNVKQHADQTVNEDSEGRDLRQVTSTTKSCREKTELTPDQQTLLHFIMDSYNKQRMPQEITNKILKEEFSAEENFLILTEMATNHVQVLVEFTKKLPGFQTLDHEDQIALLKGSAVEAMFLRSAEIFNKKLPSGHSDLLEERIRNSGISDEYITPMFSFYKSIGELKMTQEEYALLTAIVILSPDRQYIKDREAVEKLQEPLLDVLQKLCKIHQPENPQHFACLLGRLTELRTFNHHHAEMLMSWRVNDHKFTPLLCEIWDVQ
Method in brief: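 FXR-UAS-bla HEK 293T cells carrying a UAS-driven beta-lactamase reporter were plated for 5 h at 37C/5% CO2, then exposed to DMSO-dissolved Tox21 10K compounds for 16 h at 37C. A LiveBLAzer B/G FRET substrate was loaded for 2 h at room temperature before fluorescence reading.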

[6] = qHTS assay to identify small molecule antagonists of the farnesoid-X-receptor (FXR) signaling pathway - cell viability counter screen (AID 743221; active means well fitted cell-killing curve with a large enough effect in the repeat runs, not every such curve was filed as active; further: nearly all actives have a fitted effect of over 50% in size; further: potency means the concentration at half of the fitted maximal effect)
Method in brief: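 HEK 293T FXR-bla cells, 5 h pre-incubation; compound + CDCA 50 uM final, 16 h, 37 C; beta-lactamase FRET read first, then CellTiter-Glo luminescence, 30 min RT.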

[7] = qHTS assay to identify small molecule agonists of the vitamin D receptor (VDR) signaling pathway - cell viability counter screen (AID 743224); further: nearly all actives have a fitted effect of over 50% in size; further: potency means the concentration at half of the fitted maximal effect
Method in brief: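 Cytotoxicity counter screen: VDR-bla cells, 16 h compound exposure at 37C, 5% CO2; CellTiter-Glo luminescence, 30 min RT, same wells as bla read.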

[8] = biological target: Vitamin D3 receptor (Homo sapiens) (UniProt P11473); assay: qHTS assay to identify small molecule agonists of the vitamin D receptor (VDR) signaling pathway (AID 743222; calls by dose curve)
Sequence of Vitamin D3 receptor (Homo sapiens) (P11473 whole entry, looked up): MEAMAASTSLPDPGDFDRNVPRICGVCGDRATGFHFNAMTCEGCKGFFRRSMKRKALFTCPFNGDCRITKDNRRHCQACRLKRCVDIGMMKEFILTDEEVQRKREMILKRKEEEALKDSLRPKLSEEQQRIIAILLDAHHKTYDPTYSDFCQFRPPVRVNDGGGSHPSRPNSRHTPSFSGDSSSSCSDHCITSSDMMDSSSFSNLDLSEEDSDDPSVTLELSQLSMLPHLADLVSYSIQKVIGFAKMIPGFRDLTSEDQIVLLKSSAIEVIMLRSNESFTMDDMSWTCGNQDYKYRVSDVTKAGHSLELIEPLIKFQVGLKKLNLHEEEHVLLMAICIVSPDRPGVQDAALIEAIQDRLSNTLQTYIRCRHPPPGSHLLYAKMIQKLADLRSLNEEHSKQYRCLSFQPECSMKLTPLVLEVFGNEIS
Method in brief: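 Beta-lactamase reporter readout (LiveBLAzer B/G FRET, 2 h RT) in VDR-bla cells after 16 h compound treatment at 37C, 5% CO2; cells pre-incubated 4 h before pin transfer of DMSO solutions.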

[9] = biological target: Vitamin D3 receptor (Homo sapiens) (UniProt P11473); assay: qHTS assay to identify small molecule antagonists of the vitamin D receptor (VDR) signaling pathway (AID 743223; active means well fitted inhibition curve with a large enough effect in the signal ratio in the repeat runs, not every such curve was filed as active; the % refers to the signal ratio)
Method in brief: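 Beta-lactamase reporter read-out: FRET substrate fluorescence after 2 h at room temperature, following 16 h exposure of VDR-bla cells to test compound plus 3 nM (final) 1alpha,25-dihydroxyvitamin D3 agonist at 37C.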

[10] = qHTS assay to identify small molecule antagonists of the vitamin D receptor (VDR) signaling pathway - cell viability counter screen (AID 743225); further: nearly all actives have a fitted effect of over 50% in size; further: potency means the concentration at half of the fitted maximal effect
Method in brief: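 Viability counter screen run in the same wells as the beta-lactamase reporter assay: HEK 293T VDR-UAS-bla cells, 16 h compound exposure at 37C with 3 nM (final) 1-alpha,25-dihydroxyvitamin D3. CellTiter-Glo luminescence, 30 min, room temperature.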

Measured: Potency

Fc1cccc(Cl)c1CCl
not listed: [8] | [9] | [10]
inactive: all other assays above

Oc1ccc(C(c2ccc(O)cc2)(C(F)(F)F)C(F)(F)F)cc1
inactive and 54.9 µM (active): [7]
not listed: [5] | [10]
inactive: all other assays above

BrCBr
not listed: [5]
inactive: all other assays above

Clc1ccc(C(c2ccccc2Cl)C(Cl)(Cl)Cl)cc1 (stereo not drawn)
active: [4] 62.1 µM | [7] 43.9 µM
not listed: [5] | [10]
inactive: all other assays above

CC(C)OC(=O)C(O)(c1ccc(Cl)cc1)c1ccc(Cl)cc1
inactive: [1] | [2] | [3] | [4] | [6] | [8]

CC(C)(C)c1cc([N+](=O)[O-])cc(C(C)(C)C)c1O
active: [7] 12.3 µM | [10] 12.3 µM
not listed: [6] | [9]
inactive: all other assays above

COc1ccc(OC)c(CC(C)N)c1 (stereo not drawn)
not listed: [5]
inactive: all other assays above

ClC(Cl)=C(c1ccc(Cl)cc1)c1ccc(Cl)cc1
active: [4] 38.9 µM
inactive and 38.9 µM (active): [7]
inactive: all other assays above

C[C@]12Cc3nonc3C[C@@H]1CC[C@@H]1[C@@H]2CC[C@@]2(C)[C@H]1CC[C@]2(C)O
not listed: [5] | [10]
inactive: all other assays above

CC(=O)OC1(c2ccccc2)CCN(CCc2ccccc2)CC1
not listed: [5] | [8] | [9]
inactive: all other assays above

C[C@H]1CC[C@@H]2[C@@H](C)[C@H]3[C@H](C[C@H]4[C@@H]5CC=C6CC(O[C@@H]7O[C@H](CO)[C@H](O)[C@H](O[C@@H]8O[C@H](CO)[C@@H](O)[C@H](O)[C@H]8O)[C@H]7O[C@H]7O[C@@H](C)[C@H](O)[C@@H](O)[C@H]7O)CC[C@]6(C)[C@H]5CC[C@]34C)N2C1 (stereo partly drawn)
active: [2] 25.3 µM | [4] 8.02 µM | [6] 14.3 µM
not listed: [5]
inactive: all other assays above

CC(C)OS(C)(=O)=O
not listed: [5] | [9]
inactive: all other assays above

O=C(CCCN1CCC2(CC1)C(=O)NCN2c1ccccc1)c1ccc(F)cc1
inactive: [1] | [2] | [3] | [6] | [8] | [9]

C1CCC2CCCCC2C1 (stereo not drawn)
inactive: all assays above

O=C(O)C1C2CCC(O2)C1C(=O)O (stereo not drawn)
not listed: [5] | [10]
inactive: all other assays above

CCCCCCCCCCCCCN1CC(C)OC(C)C1 (stereo not drawn)
not listed: [5] | [8] | [9]
inactive: all other assays above

CC(=O)c1cc(C(C)(C)C)cc2c1CCC2(C)C
active: [7] 49 µM
not listed: [4] | [5] | [10]
inactive: all other assays above

CC1(C)C(/C=C(\Cl)C(F)(F)F)C1C(=O)OC(C#N)c1cccc(Oc2ccccc2)c1 (stereo not drawn)
not listed: [10]
inactive: all other assays above

BrC(Br)Br
not listed: [5] | [9]
inactive: all other assays above

c1ccc(Nc2ccc3ccccc3c2)cc1
not listed: [5] | [8] | [9]
inactive: all other assays above

CN(C)CCc1c[nH]c2ccc(O)cc12
not listed: [5] | [7] | [10]
inactive: all other assays above

Cc1cc(C)c(C2=C(OC(=O)CC(C)(C)C)C3(CCCC3)OC2=O)c(C)c1
not listed: [5] | [8] | [9]
inactive: all other assays above
